Laboratory results reported in PubChem BioAssay (NCI).
The panel holds about 83,000 compounds, 20% with a hit somewhere; the sample as a whole holds those more often.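 Values shown are percent growth following 48 h exposure of cells in 96-well plates to a single concentration of compound; below 10 was considered active.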 Values without a mark were called inactive. Calls of active or inactive are those of the source.

These compounds were tested on MALME-3M melanoma (assay: NCI-60 one-dose screen, 48 h (100 = growth as untreated, 0 = no growth, -100 = all killed)). Conditions: 10 µM unless noted.
For CC(=O)NNC(=O)c1sc(NC(C)=O)nc1C, the growth was 168%.
Work on Nc1ccc(S(=O)(=O)c2ccc(NO)cc2)cc1 yielded a growth of 144%.
In the case of Cc1c(Cc2ccccc2)c(=O)oc2c(C)c(OCC(=O)n3nc(C#N)cc3N)ccc12, the growth is reported as 99.5%.
For NC(=O)CC(NC(=O)COc1ccc(Cl)cc1Cl)C(=O)O (stereo not given), the growth was 105%.
For CCCCCCCCC1OC1CCCCCCCC(=O)O (stereo not given), the growth was 90.1%.
CC(=O)/C(=C/c1ccc(-c2ccccc2)cc1)C(=O)c1ccccc1 was tested, and the growth was 89.3%.
With COc1ccc(-c2nc(Nc3nc4ccccc4[nH]3)nc(N)c2C#N)cc1 the growth was 106%.
CCC(CCCN1C(=O)c2ccccc2C1=O)Nc1cc(OC)cc2cccnc12 (stereo not given) gave a growth of 142%.
Compound CC(=O)OC1/C=C\CC/C=C\C1 (stereo not given) has a growth of 108%.
With CCc1ccc(C(=Nc2ccc(N(C)C(=O)CN3CCN(C)CC3)cc2)c2c(O)[nH]c3ccc(C(=O)OC)cc23)cc1 the growth was -91.8% (active).
For c1ccc2[nH]c(-c3ccc(OCCCCCOc4ccc(-c5nc6ccccc6[nH]5)cc4)cc3)nc2c1, the growth was -30.8% (active).
Oc1ccc(CN(Cc2ccc(C(F)(F)F)cc2)Cc2ccc(O)c3ncccc23)c2cccnc12 gave a growth of 23.7%.
With COc1ccc2nc3cc(Cl)ccc3c(NCCCNC(C)=O)c2c1 the growth was 40%.
For O=C(N/N=C\c1ccc(Cl)cc1)C(=O)N/N=C\c1ccc(Cl)cc1, the growth was 89.6%.
Work on Cc1nc2c(nnn2-c2ccccc2)c2nc(-c3ccccc3)oc(=O)c12 yielded a growth of 115%.
In the case of COC(=O)c1ccc2[nH]c(O)c(C(=Nc3ccc(N(C)C(=O)CN4CCN(C)CC4)cc3)c3ccc(N)cc3)c2c1, the growth is reported as 83.5%.
For Cc1nc(N)sc1C(=O)NCCO, the growth was -3.05% (active).
Compound CC(=O)Nc1nc(C)c(C(=O)N/N=C/N2CCOCC2)s1 has a growth of 114%.
Compound O=C(O)CC1Cc2ccccc2C1C(=O)O (stereo not given) has a growth of 103%.
In the case of Cc1ccc2c(c1)C(=O)CCS2, the growth is reported as 85%.
With CCC(C)(C)c1ccc(OCCCCCCN2CCNCC2)cc1 the growth was 72%.
In the case of c1ccc(Nc2ccccn2)cc1, the growth is reported as 103%.
Compound Brc1ccc(-c2nc3ccccc3s2)cc1 has a growth of 95.8%.
O=C1/C(=N\c2cc(=O)[nH]n2S(=O)(=O)c2ccccc2)Nc2ccccc21 showed a growth of 95.1%.
With CCCC(C)c1cc(Cc2cc(Cl)cc(Cl)c2O)c(O)c(Cc2cc(Cl)cc(Cl)c2O)c1 (stereo not given) the growth was -22.2% (active).
c1ccc(Nc2ncc3c(n2)-c2cccn2CC3)cc1 was tested, and the growth was 95.1%.
In the case of CC1=C(C)C(=O)C(C(C)C2=C(C)C(=O)C(C)=C(C)C2=O)=C(C)C1=O, the growth is reported as 119%.
In the case of C=CCSc1nnc(COc2ccc3c(C)c(Cc4ccccc4)c(=O)oc3c2C)o1, the growth is reported as 108%.
CCOc1nc(-c2ccccc2)cc2c(O)c(C(=O)N/N=C/c3ccccc3O)[nH]c(=O)c12 showed a growth of 119%.
Work on CC(=O)Nc1nc(C)c(C(=O)NNC(=O)Nc2ccccc2)s1 yielded a growth of 126%.
Compound c1cc[c]([Bi]([c]2ccccc2)[c]2ccccc2)cc1 has a growth of 94%.
COc1cc(NC(=O)CSc2nc3ccc(Cl)cc3c(=O)n2-c2ccc(F)cc2)cc(OC)c1OC was tested, and the growth was 85.8%.
CC(=O)Nc1nc(C)c(C(=O)NN)s1 showed a growth of 120%.
For COC(=O)C(C)[C@H]1CC[C@@H]2[C@]1(C)CC=C1[C@]23C=C[C@]2(C[C@@H](OC(C)=O)CC[C@]12C)C(C(=O)OC)C3C(=O)OC (stereo not given in full), the growth was 73.1%.
Compound Cc1nc2c(nnn2-c2ccccc2)c2nc(-c3ccc(Cl)cc3)oc(=O)c12 has a growth of 101%.
CCCCCCCCC/C(=N\NC(=O)c1ccncc1)c1ccc(O)c(O)c1O showed a growth of 35.4%.
With CNCCCNCCCCNCCCN1C(=O)c2ccc3c4c(ccc(c24)C1=O)C(=O)N(CCCNCc1ccccc1OC)C3=O the growth was -26.1% (active).
Cc1nc(NC(=S)Nc2ccc(F)cc2)sc1C(=O)NNC(=S)Nc1ccc(F)cc1 was tested, and the growth was 125%.
With CCOc1ccc(/C=N/NC(=O)c2cccc3ccccc23)cc1OCC the growth was 114%.
With O=C(/C=C/c1ccc(Br)cc1)c1ccccc1 the growth was 104%.
